Assay [1] can be described thus: Human pregnane X receptor (PXR) small molecule agonists, qHTS cell viability counter screen (AID 1346977). Also: nearly all actives have a fitted effect of over 50% in size. Also: potency is read from the fitted curve at half-maximal effect. Put shortly:
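In each well, the PXR reporter HepG2 line was checked for viability: CellTiter-Fluor reagent added 23hr post-dosing, fluorescence read after 1hr incubation at 37C.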
On the technique in general: In qHTS, concentration-response curves come from the screen itself.

Assay [2] is described as follows: Caspase-3/7 induction in CHO-K1 cells by small molecules, qHTS cell viability counter screen (AID 1346979). Also: nearly all actives have a fitted effect of over 35% in size. Also: potency is read from the fitted curve at half-maximal effect. The method in brief: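 Following a 5hr settling period, CHO-K1 cells at 1,500 per well received DMSO-dissolved compounds. Cell viability was quantified 16hr later by CellTiter-Fluor fluorescence, measured after 1hr with reagent at 37C.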
The target of assay [3] is Nuclear receptor subfamily 1 group I member 2 (Homo sapiens) (UniProt O75469). Put plainly: Human pregnane X receptor (PXR) small molecule agonists, qHTS assay (AID 1346982). Also: nearly all actives have a fitted effect of over 35% in size. Also: potency is read from the fitted curve at half-maximal effect. Put shortly: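 Agonist mode: luminescence from ONE-Glo after 24 h compound exposure at 37C in HepG2 cells carrying hPXR-responsive CYP3A4 luciferase, plated in charcoal-stripped serum medium 5 h beforehand.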

Assay [4] addresses Acetylcholinesterase (Homo sapiens) (UniProt P22303). The assay can be described thus: Acetylcholinesterase (AChE) small molecule antagonists: colormetric cell-based qHTS assay (AID 1347395; calls by dose curve; also: nearly all actives have a fitted effect of over 30% in size; also: potency is read from the fitted curve at half-maximal effect). Put shortly: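 After overnight attachment at 37 C, SH-SY5Y cells get 30 min compound exposure; detection cocktail (acetylthiocholine, DTNB) then incubates 90 min at 37 C, and absorbance reflects AChE-generated thiocholine.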

The nature of assay [5]: Caspase-3/7 induction in HepG2 cells by small molecules, qHTS assay (AID 1346978). Also: nearly all actives have a fitted effect of over 15% in size. Also: potency is read from the fitted curve at half-maximal effect. Put shortly:
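Wild-type HepG2 cells (2,000/well) were settled 5 h at 37 C, 5% CO2, then exposed to compounds in DMSO for 17 h. Caspase-3/7 activity was read by luminescence 30 min after adding Caspase-Glo 3/7 reagent at room temperature.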

Assay [6] can be described thus: Caspase-3/7 induction in CHO-K1 cells by small molecules, qHTS assay (AID 1346980). Also: nearly all actives have a fitted effect of over 15% in size. Also: potency is read from the fitted curve at half-maximal effect. Put shortly: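 Wild-type cells were seeded at 1,500 per well and settled 5 hr at 37 C, 5% CO2, then exposed to DMSO-dissolved compounds for 17 hr. Caspase-Glo 3/7 reagent was added, and luminescence was read after 30min at room temperature.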
A short description of assay [7]: Caspase-3/7 induction in HepG2 cells by small molecules, qHTS cell viability counter screen (AID 1346981). Also: nearly all actives have a fitted effect of over 30% in size. Also: potency is read from the fitted curve at half-maximal effect. The method in brief:
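CellTiter-Fluor fluorescence measured viability in the same wells used for Caspase-Glo 3/7. HepG2 (wild type) at 2,000 cells/well were pre-incubated 5 hr, dosed, and given reagent at 16 hr, with 1 hr further at 37C.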

Assay [8] addresses Nuclear receptor subfamily 1 group I member 2 (Rattus norvegicus) (UniProt Q9R1A7). The assay can be described thus: Rat pregnane X receptor (rPXR) activation by small molecules, qHTS assay (AID 1346983). Also: nearly all actives have a fitted effect of over 20% in size. To be noted: rPXR luciferase reporter cells, One-Glo luminescence, 24 h; max activation: hits give high values. Put shortly:
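Cell-based rPXR luciferase reporter assay, 2,000 cells per well, rested 5hr at 37 C before compound addition in DMSO, then 24 hr at 37 C. One-Glo reagent was added and luminescence read after 30 min at room temperature.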

Assay [9] deals with Nuclear receptor subfamily 1 group I member 2 (Homo sapiens) (UniProt O75469). The assay can be described thus: CYP3A4 induction through human pregnane X receptor (PXR) by small molecules, qHTS assay (AID 1346984). Also: nearly all actives have a fitted effect of over 40% in size. The method in brief:
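Read-out is luminescence after One-Glo addition, following a 3 hr, 37C incubation with Luciferin-IPA CYP3A4 substrate (3uM final). Before that, compounds were on DPX-2 cells (HepG2 co-transfected with PXR element plus CYP3A4-promoter luciferase) for 24 hr at 37C.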

Assay [10] shares this target. The assay can be described thus: Human pregnane X receptor (PXR) activation by small molecules, qHTS assay (AID 1346985). Also: nearly all actives have a fitted effect of over 40% in size. Put shortly: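 DPX-2 cells (HepG2 co-transfected with a PXR response element and a CYP3A4-promoter luciferase construct) were seeded at 2,000 per well, rested 5 hr at 37C, then exposed to DMSO-dissolved compounds for 24 hr. Activation was read as luciferase luminescence.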

Values joined by “and” are separate entries in the source; they are usually repeats but may differ in a detail not shown here. Equal values may be shown once. Unmarked numbers belong to inactive results. Results filed as inconclusive are left out. Active and inactive are the calls of the source. Unless noted, calls follow the shape of the dose curve; as a rule, active = well fitted curve in the direction sought with a large enough effect in the repeat runs; inconclusive = weak or mixed curves; inactive = no such curve, though single readings can be large; an effect the other way counts as inactive or inconclusive.
% is scaled to controls: 0 for no effect and ±100 for the full control effect.

Acetylcholinesterase (Homo sapiens), sequence (P22303 whole entry, looked up): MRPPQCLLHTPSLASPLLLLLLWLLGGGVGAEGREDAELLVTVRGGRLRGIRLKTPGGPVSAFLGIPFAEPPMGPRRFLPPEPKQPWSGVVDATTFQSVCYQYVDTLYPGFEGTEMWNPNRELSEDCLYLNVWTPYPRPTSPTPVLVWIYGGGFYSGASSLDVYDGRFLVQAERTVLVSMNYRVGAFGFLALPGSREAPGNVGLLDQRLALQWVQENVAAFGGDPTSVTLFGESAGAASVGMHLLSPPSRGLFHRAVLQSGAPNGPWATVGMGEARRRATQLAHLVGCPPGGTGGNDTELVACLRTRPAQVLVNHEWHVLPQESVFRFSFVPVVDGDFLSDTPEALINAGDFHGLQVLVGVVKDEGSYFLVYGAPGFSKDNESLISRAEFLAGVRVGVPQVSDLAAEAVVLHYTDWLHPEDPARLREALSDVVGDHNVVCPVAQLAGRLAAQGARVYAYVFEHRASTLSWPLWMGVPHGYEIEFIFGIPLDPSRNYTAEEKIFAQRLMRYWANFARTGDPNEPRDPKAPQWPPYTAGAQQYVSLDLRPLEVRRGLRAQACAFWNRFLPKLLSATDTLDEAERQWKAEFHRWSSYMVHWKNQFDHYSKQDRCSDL
Nuclear receptor subfamily 1 group I member 2 (Homo sapiens), sequence (O75469 whole entry, looked up): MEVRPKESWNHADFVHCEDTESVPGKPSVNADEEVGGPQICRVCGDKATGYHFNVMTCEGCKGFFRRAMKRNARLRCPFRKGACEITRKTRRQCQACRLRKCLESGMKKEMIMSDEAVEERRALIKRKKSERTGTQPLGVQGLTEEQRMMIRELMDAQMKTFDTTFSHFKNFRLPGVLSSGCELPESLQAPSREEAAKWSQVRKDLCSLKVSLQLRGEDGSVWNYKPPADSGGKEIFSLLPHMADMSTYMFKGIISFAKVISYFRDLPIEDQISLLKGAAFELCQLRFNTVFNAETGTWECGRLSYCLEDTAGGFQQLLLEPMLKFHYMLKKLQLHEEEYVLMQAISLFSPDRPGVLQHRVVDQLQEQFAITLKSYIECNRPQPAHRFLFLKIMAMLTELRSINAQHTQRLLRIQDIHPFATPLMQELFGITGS
Nuclear receptor subfamily 1 group I member 2 (Rattus norvegicus), sequence (Q9R1A7 whole entry, looked up): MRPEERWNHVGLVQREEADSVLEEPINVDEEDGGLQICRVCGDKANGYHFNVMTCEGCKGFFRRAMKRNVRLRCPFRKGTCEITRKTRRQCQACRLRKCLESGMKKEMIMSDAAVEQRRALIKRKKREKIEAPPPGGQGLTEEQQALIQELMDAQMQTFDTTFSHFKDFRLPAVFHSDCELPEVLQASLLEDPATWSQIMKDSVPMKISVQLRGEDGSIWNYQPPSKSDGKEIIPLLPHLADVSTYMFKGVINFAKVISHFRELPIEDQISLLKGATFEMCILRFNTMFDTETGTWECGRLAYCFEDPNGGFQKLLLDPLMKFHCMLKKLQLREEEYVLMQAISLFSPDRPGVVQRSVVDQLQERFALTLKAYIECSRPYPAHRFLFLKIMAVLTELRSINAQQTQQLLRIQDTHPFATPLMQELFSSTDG

With `CC(C)(c1ccc(O)c(-c2ccccc2)c1)c1ccc(O)c(-c2ccccc2)c1`, the Potency in [1] is 30.6 µM (active); in [2], 43.3 µM (active); in assay [3], 24.3 µM (active). Moreover, in [4], the Potency result was “inactive”.

For the molecule `CCSC(C)CC1CC(=O)C(/C(CC)=N/OC/C=C/Cl)=C(O)C1` (stereo not drawn), the Potency entry in assay [5], in assay [2], in [6], in assay [7] and in assay [3] was “inactive” in each case.

Regarding `O=S(=O)(c1ccc(Cl)cc1)c1ccc(Cl)cc1`, the Potency result in [1], in assay [6] and in [4] was “inactive” throughout. Further, the Potency in assay [2] is 41.1 µM (active); in [3] it was 22 µM (active).

Regarding `O=C(CCl)Nc1ccccc1`, the Potency in assay [1] was 61.1 µM (active); in assay [2], 54.5 µM (active). Moreover, the Potency result in assay [6] and in assay [4] was “inactive” throughout.

In the case of `CCCOCC(=Nc1ccc(Cl)cc1C(F)(F)F)n1ccnc1`, the Potency in assay [1] was 61.1 µM (active); in [2] it was 48.5 µM (active). In addition, the Potency entry in [6] and in [4] was “inactive” throughout.

Turning to `CCCN(CCC)CCc1c[nH]c2ccccc12`, the Potency result in assay [5], in [2], in assay [6], in assay [7], in assay [3] and in assay [4] was “inactive” throughout.

Consider `c1ccc2cc3c(cc2c1)-c1cccc2cccc-3c12`, for which the Potency result in [1], in [6], in assay [7] and in assay [4] was “inactive” in each case. Further, the Potency in assay [3] was 2.4 µM (active).

Take `CC(=O)C(Cl)(Cl)Cl`: the Potency entry in [5], in assay [6] and in assay [4] was “inactive” each time. Also, the figures for the Potency in assay [2], in assay [7] and in assay [3] were 14.8 µM (active), 18.7 µM (active) and 23.5 µM (active), respectively.

Regarding `CCC(C)c1cc(C(C)(C)C)cc(-n2nc3ccccc3n2)c1O` (stereo not drawn), the Potency entry in [5], in assay [2], in assay [6], in assay [7], in [3] and in assay [4] was “inactive” throughout.

Turning to `COc1ccc(OC)c(CC(C)N)c1` (stereo not drawn), the Potency result in assay [5], in [2], in [6], in assay [7] and in assay [3] was “inactive” throughout.

With `CN(C)[C@@H]1C(=O)C(C(N)=O)=C(O)[C@@]2(O)C(=O)C3=C(O)c4c(O)ccc(Cl)c4[C@@](C)(O)[C@H]3C[C@@H]12`, the Potency result in [5] and in assay [6] was “inactive” each time. The Potency in assay [2] is 27.9 µM (active).

`CCCCCCCCCC[N+](C)(C)CCCCCCCCCC`: the Potency in [1] was 27.3 µM (active); in assay [2] it was 19.3 µM (active); in assay [7] it was 68.6 µM (active). Also, the Potency result in assay [3], in assay [9] and in assay [10] was “inactive” in each case. Moreover, the max activation in [8] was -13.5%.

On to `ClCc1ccccc1CCl`, for which the Potency entry in assay [1], in [7], in assay [3] and in assay [4] was “inactive” in each case. For the same molecule, the Potency in assay [2] is 61.1 µM (active).

For `O=c1[nH]c2ccccc2n1C1CCN(CCCC(c2ccc(F)cc2)c2ccc(F)cc2)CC1`, the Potency was 61.1 µM (active) in [5]; 30.6 µM (active) and 26.6 µM (active) in assay [2]; 30.6 µM (active) in [6]; 54.5 µM (active) in [7]. Besides, the Potency result in assay [3] was “inactive”.

For `Cc1ccc(OP(=O)(Oc2ccccc2)Oc2ccccc2)cc1`, the Potency result in [5], in assay [2], in assay [6] and in [7] was “inactive” throughout. Moreover, the Potency in [3] is 13.9 µM (active); in assay [4], 20.3 µM (active).

`[Cl][Sb]([Cl])[Cl]`: the Potency entry in assay [1], in assay [6] and in assay [4] was “inactive” throughout. Also, the Potency is 54.5 µM (active) in [2] and 27.3 µM (active) in assay [3].

`CC(C)CC(C)N` (stereo not drawn): the Potency result in assay [5], in assay [2], in [6], in assay [7], in [3] and in assay [4] was “inactive” in each case.

As for `N#CCCC(Br)(C#N)CBr` (stereo not drawn), the Potency result in assay [5] and in [6] was “inactive” in each case. Besides, the Potency in [2] was 30.6 µM (active).

For `CC(=O)[O-].CC(=O)[O-].[Hg+2]`, the Potency result in assay [5] and in assay [6] was “inactive” each time. In addition, the results for the Potency in [2] and in [7] were 2.43 µM (active) and 19.3 µM (active), respectively.

Consider `c1cc[c]([Sb]([c]2ccccc2)[c]2ccccc2)cc1`, for which the Potency entry in [1], in assay [7] and in assay [4] was “inactive” in each case. Moreover, in [2], the Potency was 68.6 µM (active).

Take `c1ccc(Nc2ccc3ccccc3c2)cc1`: the Potency result in [1], in [6] and in [4] was “inactive” in each case. Also, the Potency in assay [2] was 54.5 µM (active); in assay [3], 30.5 µM (active) and 21.7 µM (active).

In the case of `N#Cc1ccccc1N`, the Potency result in [5], in [2], in assay [6], in assay [7], in assay [3] and in assay [4] was “inactive” in each case.

For the molecule `FC(F)(F)c1cccc(C2=CCN(CCc3ccc4ccccc4c3)CC2)c1`, the Potency entry in assay [5], in assay [2], in [6], in [7], in assay [3] and in assay [9] was “inactive” in each case. Moreover, in assay [10], the Potency entry is “inactive”. In addition, the max activation in assay [8] is -2.77%.

Turning to `C[C@]12CC[C@@H]3c4ccc(OC(=O)N(CCCl)CCCl)cc4CC[C@H]3[C@@H]1CC[C@@H]2O`, the Potency result in assay [1], in assay [6], in assay [7], in assay [3], in [9] and in assay [10] was “inactive” throughout.

Regarding `CCCCCCCCCCCCCCC(Br)C(=O)O` (stereo not drawn), the Potency result in assay [1], in [2], in [6], in assay [3] and in assay [4] was “inactive” throughout.

Source of the values: PubChem BioAssay (Tox21).
